Results on nine compounds are retold here after PubChem BioAssay AID1345085 (National Center for Advancing Translational Sciences (NCATS), 2018).

Inconclusive results are not listed. Values without a mark were called inactive. The source made the active and inactive calls. The call rests on the fitted dose curve; in most records, active means well fitted cell-killing curve with a large enough effect; inconclusive means small, poorly fitted or top-dose-only effect, or effect the other way; inactive means no such curve, though single readings can be large or run the other way.
On the % scale 0 is the no-effect control and ±100 the full control effect; potency means the concentration at half of the fitted maximal effect.

The subject of the test is JEG-3. The test can be described thus: Confirmatory qHTS for gynecologic anti-cancer compounds from libraries of approved drugs and bioactive compounds. Further: nearly all actives have a fitted effect of over 55% in size. The following applies: gynecologic cancer cell panel viability, ATPlite luminescence, 48 h; series mostly up to 57.6 µM; activity change, negative = viability loss: at the top concentration. A digest of the protocol: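 ATPlite luminescence read-out of cell viability; IC50 from 11-point 1:3 titrations, 57.5 uM to 0.977 nM, 48 h compound exposure at 37 C, 5% CO2. Cells seeded at 1,000/well 16 h before dosing.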
A general note: Quantitative high-throughput screening tests each substance at several concentrations.
`C[C@]12CC[C@H]3[C@@H](CCC4=CC(=O)CC[C@@H]43)[C@@H]1CC[C@@H]2OC(=O)CCc1ccccc1`: the “activity change, negative = viability loss” value was 10%. For the compound `O=C(O)Cc1ccccc1`, the “activity change, negative = viability loss” value was 3.89%. Still for that read-out and setting: the figure for `CCN1CCN(C(=O)Cc2ccc(Nc3ncc(F)c(Nc4ccc(C(=O)Nc5ccccc5Cl)cc4)n3)cc2)CC1` is -5.82%. For the compound `Cc1sc2c(c1C)C(c1ccc(Cl)cc1)=NC(CC(=O)OC(C)(C)C)c1nnc(C)n1-2` (centres undefined), the Potency was 1.93 µM (active). Consider `CCOc1ccccc1-n1c(C(C)N2CCN(C(=O)COc3ccc(Cl)cc3)CC2)nc2ccccc2c1=O` (centres undefined), for which the Potency was 10.9 µM (active). In the case of `C/C=C(/C)C(=O)O[C@H]1C(C)=C2[C@H]([C@@H]1OC(=O)CCCCCCC)[C@@](C)(OC(C)=O)C[C@H](OC(=O)CCC)[C@@]1(O)[C@H]2OC(=O)[C@@]1(C)O`, the Potency was 0.0544 µM (active).

For `C[C@H]1CCC/C=C/C2C[C@H](O)C[C@H]2[C@H](O)/C=C/C(=O)O1` (some centres undefined), the Potency was 0.344 µM (active). Still for that read-out and setting: the figure for `C=C(C)[C@H]1Cc2c(ccc3c2O[C@@H]2COc4cc(OC)c(OC)cc4[C@@H]2C3=O)O1` is 0.0273 µM (active). In the case of `CCC(=O)O[C@H]1CC[C@H]2[C@@H]3CCC4=CC(=O)CC[C@]4(C)[C@H]3CC[C@]12C`, the “activity change, negative = viability loss” value is -32.1%.
